Values joined by “and” are separate entries in the source; they are usually repeats but may differ in a detail not shown here. Identical values can stand only once. Records with an inconclusive call do not appear. Values without a mark were called inactive. Active and inactive are the calls of the source. Calls come from the whole dose curve; as a rule, active = well fitted cell-killing curve with a large enough effect in the repeat runs; inconclusive = weak or mixed curves; inactive = flat fitted curve, though single readings scatter.
Assay: qHTS assay to identify small molecule antagonists of the estrogen related receptor (ERR) signaling pathway from Tox21 library - cell viability counter screen (AID 1224834); note: nearly all actives have a fitted effect of over 30% in size
Conditions: ERR reporter cells viability, CellTiter-Fluor, 17.5 h; series mostly up to 92.4 µM; viability change, negative = cytotoxic: at the top concentration
Source text: National Center for Advancing Translational Sciences [NCATS]
NIH Chemical Genomics Center [NCGC]
U.S. Environmental Protection Agency [EPA]
National Institutes of Environmental Health Sciences [NIEHS]
National Toxicology Program [NTP]
U.S. Food and Drug Administration [FDA]
Estrogen related receptors (ERRs), the first orphan nuclear receptors discovered, play an important role in the control of cellular energy metabolism. ERRs are required for high-energy production in response to the environmental challenges. ERR-alpha was also identified as an adverse marker for breast cancer progression; ERR-alpha-positive tumors have a poor prognosis. To screen and to identify environmental compounds that perturb the ERR signaling pathways could provide valuable information for potential therapeutic or preventive measures in the treatment of metabolic disease. To differentiate true ERR antagonists or agonist from cytotoxic substances, the assay is multiplexed with cell viability assay.
Tox21 Assay Protocol Summary:
The ERR cells were dispensed at 2,000 cells/5 ul/well in 1536-well white plates using a Multidrop dispenser. After the assay plates were incubated at a 37 C/5% CO2 incubator for 6 hours, 23 nL of compounds dissolved in DMSO, positive and negative controls or DMSO only was transferred to the assay plate by a pin tool. The plates were incubated at 37 C for 17.5 hours. 1 ul/well of CellTiter-Fluor reagent was added into the assay plates using a Flying Reagent Dispenser. After 30-minute incubation at 37 C/5% CO2, the fluorescence intensity in the plates was measured using a ViewLux plate reader.
% is set by controls: 0 for no effect and ±100 for the full control effect; potency is the fitted concentration of half-maximal effect.

Row | SMILES | viability change, negative = cytotoxic | Potency
1 | CC(C)C(Br)C(=O)NC(N)=O (stereo not given) | 6.19% [at 42.5 µM] | –
2 | O=C(Nc1ccc(F)cc1F)c1cccnc1Oc1cccc(C(F)(F)F)c1 | 0.0811% | –
3 | CC(=O)O.CC(=O)O.CC(=O)O.CC(=O)O.CC(=O)O.CC(=O)O.CC(=O)O.O.O.[Cr].[Cr].[Cr] | 0.964% | –
4 | CN1C2CCC(C)(C)C1CC(OC(=O)C(O)(c1cccs1)c1cccs1)C2 (stereo not given) | 1.27% [at 42.5 µM] | –
5 | ClC(Cl)C(Cl)(Cl)Cl | -1.7% | –
6 | C=C(C)C(=O)[O][Sn]([CH2]CCC)([CH2]CCC)[CH2]CCC | – | 1.72 µM (active)
7 | CSC(C)(C)/C=N/O | 5.29% | –
8 | C=Cc1cccc(CCl)c1 | 1.75% [at 240 µM] | –
9 | N#Cc1c2ccccc2cc2ccccc12 | 4.06% | –
10 | Cc1nn(-c2cc(NS(C)(=O)=O)c(Cl)cc2Cl)c(=O)n1C(F)F | -6.13% | –
11 | CC[C@H](C)[C@H]1O[C@]2(C=C[C@@H]1C)C[C@@H]1C[C@@H](C/C=C(\C)[C@@H](O[C@H]3C[C@H](OC)[C@@H](O[C@H]4C[C@H](OC)[C@@H](NC)[C@H](C)O4)[C@H](C)O3)[C@@H](C)/C=C/C=C3\CO[C@@H]4[C@H](O)C(C)=C[C@@H](C(=O)O1)[C@]34O)O2 | – | 8.63 µM (active)
12 | CNC(=O)CSP(=O)(OC)OC | 7.58% | –
13 | [O]=[Cr][O][Cr]=[O] | 2.16% | –
14 | CN1CCc2cc(Cl)c(O)cc2[C@H]2c3ccccc3CC[C@@H]21 | -12.9% [at 42.5 µM] | –
15 | C[C@]12CC[C@H]3[C@@H](CCC4=CC(=O)CC[C@@H]43)[C@@H]1CC[C@@H]2OC(=O)CCc1ccco1 | 7.6% [at 42.5 µM] | –
16 | CCC(C)Nc1c([N+](=O)[O-])cc(C(C)(C)C)cc1[N+](=O)[O-] (stereo not given) | -0.155% | –
17 | CC1(C)C(C=C(Cl)Cl)C1C(=O)OC(C#N)c1ccc(F)c(Oc2ccccc2)c1 (stereo not given) | 3.44% | –
18 | Nc1cc(Cl)ccc1Cl | 2.54% | –
19 | CCN(CC)CCc1c[nH]c2ccccc12 | 0.432% | –
20 | CCC1(CC)C(=O)N=C(O)NC1=O | 1.19% | –

Row | SMILES | viability change, negative = cytotoxic | Potency
21 | CNC(=O)O/N=C(\C)C(C)S(C)(=O)=O (stereo not given) | 0.393% [at 872 µM] | –
22 | Oc1cccc(Cl)c1Cl | 4.2% | –
23 | CCCCC/C=C\C/C=C\C/C=C\C/C=C\CCCC(=O)NCC(=O)O | -0.694% [at 42.5 µM] | –
24 | CCC(OC(C)=O)C(CC(C)NC)(c1ccccc1)c1ccccc1 (stereo not given) | – | 69.2 µM (active)
25 | Clc1cc(Cl)c(-c2cc(Cl)c(Cl)cc2Cl)cc1Cl | 0.967% [at 42.5 µM] | –
26 | CCOP(=O)(OCC)Oc1nc(Cl)c(Cl)cc1Cl | -3.71% | –
27 | COC(=O)C(C)N(C(=O)c1ccco1)c1c(C)cccc1C (stereo not given) | -0.18% | –
28 | CN(C)C(=S)SSC(=S)N(C)C | – | 339 nM (active) and 433 nM (active) and 473 nM (active)
29 | O=S1OCC2C(CO1)C1(Cl)C(Cl)=C(Cl)C2(Cl)C1(Cl)Cl (stereo not given) | – | 54.5 µM (active)
30 | O=C(O)[C@H](O)[C@@H](O)C(=O)O | 0.802% | –
31 | CN=C=O | 0.676% | –
32 | CCCCN(CCCC)C(=S)[S-].CCCCN(CCCC)C(=S)[S-].[Ni+2] | -7.07% [at 42.5 µM] | –
33 | Cc1ccn2nc(S(=O)(=O)Nc3c(F)cccc3F)nc2n1 | 3.26% | –
34 | BrCCCBr | 2.55% | –
35 | N#Cc1sc2c(=O)c3ccccc3c(=O)c=2sc1C#N | – | 48.6 µM (active)
36 | CCN1CCC2(CC1)COc1cc3c(cc12)N(C(=O)c1ccc(-c2ccc(-c4nnc(C)o4)cc2C)cc1)CC3 | – | 17.8 µM (active)
37 | CC(Cc1ccc(OCC(=O)O)cc1)NCC(O)c1csc(C(F)(F)F)n1 (stereo not given) | 1.63% | –
38 | O=Cc1ccccc1 | 11.1% | –
39 | CSC(=O)c1c(C(F)F)nc(C(F)(F)F)c(C(=O)SC)c1CC(C)C | -9.5% | –
40 | COC(=O)c1ccccc1S(=O)(=O)NC(=O)Nc1nc(C)nc(OC)n1 | 1.8% | –
